Target: T1, OTUD4 (UniProt Q01804)
T1 sequence (whole entry): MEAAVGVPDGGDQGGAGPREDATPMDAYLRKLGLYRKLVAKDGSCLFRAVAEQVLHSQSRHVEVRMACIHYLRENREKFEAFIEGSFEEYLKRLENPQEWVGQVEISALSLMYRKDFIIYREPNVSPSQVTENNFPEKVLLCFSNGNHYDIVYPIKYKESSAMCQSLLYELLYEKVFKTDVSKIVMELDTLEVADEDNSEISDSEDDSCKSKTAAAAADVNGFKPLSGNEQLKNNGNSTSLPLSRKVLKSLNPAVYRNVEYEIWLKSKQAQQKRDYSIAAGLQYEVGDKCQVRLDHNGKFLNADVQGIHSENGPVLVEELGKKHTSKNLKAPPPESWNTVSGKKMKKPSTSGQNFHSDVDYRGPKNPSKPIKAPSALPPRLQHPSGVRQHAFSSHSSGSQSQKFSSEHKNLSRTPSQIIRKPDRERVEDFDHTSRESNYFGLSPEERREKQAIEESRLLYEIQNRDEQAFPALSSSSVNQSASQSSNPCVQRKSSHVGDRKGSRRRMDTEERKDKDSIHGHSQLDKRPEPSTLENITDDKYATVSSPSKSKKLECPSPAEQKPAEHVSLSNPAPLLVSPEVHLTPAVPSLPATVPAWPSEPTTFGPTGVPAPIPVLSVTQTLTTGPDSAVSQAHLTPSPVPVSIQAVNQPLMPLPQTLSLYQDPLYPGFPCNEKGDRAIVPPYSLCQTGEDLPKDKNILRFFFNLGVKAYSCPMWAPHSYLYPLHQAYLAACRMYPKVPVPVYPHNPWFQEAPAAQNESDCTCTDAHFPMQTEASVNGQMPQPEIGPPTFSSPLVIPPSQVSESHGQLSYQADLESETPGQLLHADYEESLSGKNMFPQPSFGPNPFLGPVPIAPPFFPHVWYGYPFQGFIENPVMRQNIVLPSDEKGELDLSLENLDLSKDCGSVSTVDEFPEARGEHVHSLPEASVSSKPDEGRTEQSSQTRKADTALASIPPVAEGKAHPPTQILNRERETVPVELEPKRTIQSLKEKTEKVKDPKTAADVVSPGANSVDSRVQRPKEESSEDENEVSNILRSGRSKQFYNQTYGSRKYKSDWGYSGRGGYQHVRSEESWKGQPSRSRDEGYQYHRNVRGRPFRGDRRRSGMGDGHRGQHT
Experiment: log2 ratio of Biotin-Ahx-Ub-VS probe labelling (fragment/DMSO); higher = less target engagement (more negative = stronger competition), active = hit call of the paper (q ≤ 0.05, log2 ratio ≤ -1)
Conditions: compound concentration: 200 uM; treatment time: 3 h
Summary of the method: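 HEK293T lysate in Tris/CHAPS/IGEPAL buffer with protease inhibitors (495 µg per sample) was given fragment at 200 µM or vehicle for 3 h, in triplicate. It then received Biotin-Ahx-Ub-VS at 0.5 µM final for 1 h. Labelled DUBs were NeutrAvidin-enriched, digested with LysC and trypsin, and run by diaPASEF LC-MS/MS. Values are average log2 fragment/vehicle ratios by unpaired t-test on global-median-normalised Spectronaut quantities of proteins with ≥2 unique peptides.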

log2 ratio of Biotin-Ahx-Ub-VS probe labelling, inactive:
O=C(CCl)N1CCCC2CCCCC21 (centres undefined) -0.106
O=C(CCl)Nc1cccc(NC(=O)c2ccccc2)c1 0.39
O=C(CCl)N1CCOCC1C1CC1 (centres undefined) -0.865
Cl.O=C(CCl)N1CCCC(c2ncc[nH]2)C1 (centres undefined) -0.288
O=C(CCl)N1CC=C(c2c[nH]c3ccccc23)CC1 -0.412
Cl.O=C(CCl)N1CCC(Cc2nccs2)C1 (centres undefined) -0.386
O=C(CCl)Nc1ccccc1C(F)(F)F -0.356
Cc1ccc(C)c(Oc2ccc(CNC(=O)CCl)cn2)c1.Cl -0.382
CC(=O)Nc1ccc(NC(=O)CCl)cc1 -0.296
O=C(CCl)N1CCC2(CCC(O)CC2)CC1 -0.206
Cc1conc1C1CN(C(=O)CCl)C1 -0.837
COc1ccccc1C(C)NC(=O)CCl (centres undefined) -0.393
Cc1ccc(-c2nnc(C)[nH]2)c(NC(=O)CCl)c1 -0.353
CS(=O)(=O)c1ccc(CNC(=O)CCl)cc1 -0.317

— the supplement of paper PMC11732987, “Enantioselective OTUD7B fragment discovery through chemoproteomics screening and high-throughput optimisation” (Communications Chemistry, 2025)
